In ChEMBL document CHEMBL2218924, “A broad activity screen in support of a chemogenomic map for kinase signalling research and drug discovery” (Biochem J, 2013) one finds residual activity data, which are given here for 1 compound.

For test [1], the target named is T1, Serine/threonine-protein kinase TBK1 (Homo sapiens) (UniProt Q9UHD2).
T1 sequence (whole entry): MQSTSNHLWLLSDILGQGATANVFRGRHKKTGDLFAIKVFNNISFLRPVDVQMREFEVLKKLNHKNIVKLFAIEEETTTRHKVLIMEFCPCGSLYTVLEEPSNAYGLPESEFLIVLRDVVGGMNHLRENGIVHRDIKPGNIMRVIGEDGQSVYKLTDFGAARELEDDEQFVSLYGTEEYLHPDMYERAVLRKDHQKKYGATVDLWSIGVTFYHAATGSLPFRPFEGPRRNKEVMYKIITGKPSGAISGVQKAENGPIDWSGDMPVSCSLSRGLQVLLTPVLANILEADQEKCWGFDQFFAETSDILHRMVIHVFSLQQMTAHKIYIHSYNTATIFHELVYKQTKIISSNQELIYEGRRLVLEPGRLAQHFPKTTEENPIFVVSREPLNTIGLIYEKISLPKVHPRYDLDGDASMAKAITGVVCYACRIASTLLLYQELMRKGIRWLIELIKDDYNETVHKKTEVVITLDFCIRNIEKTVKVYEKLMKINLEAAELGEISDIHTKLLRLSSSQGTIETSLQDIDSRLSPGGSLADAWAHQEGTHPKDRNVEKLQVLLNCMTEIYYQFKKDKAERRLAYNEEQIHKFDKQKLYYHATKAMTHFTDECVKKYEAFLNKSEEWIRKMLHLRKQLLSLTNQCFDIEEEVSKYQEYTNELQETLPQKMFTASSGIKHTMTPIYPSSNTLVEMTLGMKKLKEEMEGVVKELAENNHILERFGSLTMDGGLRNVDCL
The following applies: at 10 µM.

Test [2] has as its target T2, TGF-beta receptor type-1 (Homo sapiens) (UniProt P36897).
T2 sequence (whole entry): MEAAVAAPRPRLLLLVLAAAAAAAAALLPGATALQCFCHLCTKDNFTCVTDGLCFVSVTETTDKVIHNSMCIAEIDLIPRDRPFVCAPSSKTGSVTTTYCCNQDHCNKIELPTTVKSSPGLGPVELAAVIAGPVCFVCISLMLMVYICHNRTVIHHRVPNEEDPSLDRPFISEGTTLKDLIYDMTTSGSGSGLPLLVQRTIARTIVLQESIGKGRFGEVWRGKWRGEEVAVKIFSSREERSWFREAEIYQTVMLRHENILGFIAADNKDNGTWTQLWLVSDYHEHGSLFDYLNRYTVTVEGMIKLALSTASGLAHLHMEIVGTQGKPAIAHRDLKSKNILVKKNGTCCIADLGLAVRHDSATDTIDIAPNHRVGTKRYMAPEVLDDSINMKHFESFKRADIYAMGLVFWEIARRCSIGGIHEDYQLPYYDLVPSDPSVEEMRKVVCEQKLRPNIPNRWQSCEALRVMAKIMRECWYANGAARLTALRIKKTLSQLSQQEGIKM
To be noted: at 1 µM.

Test [3] concerns the target T2, TGF-beta receptor type-1 (Homo sapiens). To be noted: at 10 µM.
Test [4] has as its target Insulin-like growth factor 1 receptor (Homo sapiens) (UniProt P08069). The following applies: at 1 µM.
Test [5] shares this target. The following applies: at 10 µM.
Test [6] concerns the target T3, Inhibitor of nuclear factor kappa-B kinase subunit alpha (Homo sapiens) (UniProt O15111).
T3 sequence (whole entry): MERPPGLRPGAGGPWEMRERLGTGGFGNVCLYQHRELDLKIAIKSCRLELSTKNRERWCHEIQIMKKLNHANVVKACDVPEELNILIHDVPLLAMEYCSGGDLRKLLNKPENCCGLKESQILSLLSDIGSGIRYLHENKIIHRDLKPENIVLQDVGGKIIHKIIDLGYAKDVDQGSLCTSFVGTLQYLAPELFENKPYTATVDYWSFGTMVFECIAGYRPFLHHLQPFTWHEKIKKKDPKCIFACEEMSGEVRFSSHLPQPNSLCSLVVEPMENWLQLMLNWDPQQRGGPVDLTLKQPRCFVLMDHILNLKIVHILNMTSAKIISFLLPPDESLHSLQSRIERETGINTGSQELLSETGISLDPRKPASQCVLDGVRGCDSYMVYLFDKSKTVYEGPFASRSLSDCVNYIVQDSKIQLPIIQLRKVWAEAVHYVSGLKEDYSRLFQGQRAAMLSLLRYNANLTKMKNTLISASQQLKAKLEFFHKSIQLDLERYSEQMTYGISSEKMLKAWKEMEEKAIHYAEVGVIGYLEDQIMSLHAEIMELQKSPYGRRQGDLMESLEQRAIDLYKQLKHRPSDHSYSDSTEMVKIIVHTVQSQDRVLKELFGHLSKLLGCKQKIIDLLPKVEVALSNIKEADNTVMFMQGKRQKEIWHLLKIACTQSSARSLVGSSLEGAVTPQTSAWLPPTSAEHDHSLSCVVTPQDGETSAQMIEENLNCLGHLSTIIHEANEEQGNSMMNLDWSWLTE
The following applies: at 1 µM.

Test [7] has as its target T3, Inhibitor of nuclear factor kappa-B kinase subunit alpha (Homo sapiens). The following applies: at 10 µM.
Test [8] deals with T4, Inhibitor of nuclear factor kappa-B kinase subunit beta (Homo sapiens) (UniProt O14920).
T4 sequence (whole entry): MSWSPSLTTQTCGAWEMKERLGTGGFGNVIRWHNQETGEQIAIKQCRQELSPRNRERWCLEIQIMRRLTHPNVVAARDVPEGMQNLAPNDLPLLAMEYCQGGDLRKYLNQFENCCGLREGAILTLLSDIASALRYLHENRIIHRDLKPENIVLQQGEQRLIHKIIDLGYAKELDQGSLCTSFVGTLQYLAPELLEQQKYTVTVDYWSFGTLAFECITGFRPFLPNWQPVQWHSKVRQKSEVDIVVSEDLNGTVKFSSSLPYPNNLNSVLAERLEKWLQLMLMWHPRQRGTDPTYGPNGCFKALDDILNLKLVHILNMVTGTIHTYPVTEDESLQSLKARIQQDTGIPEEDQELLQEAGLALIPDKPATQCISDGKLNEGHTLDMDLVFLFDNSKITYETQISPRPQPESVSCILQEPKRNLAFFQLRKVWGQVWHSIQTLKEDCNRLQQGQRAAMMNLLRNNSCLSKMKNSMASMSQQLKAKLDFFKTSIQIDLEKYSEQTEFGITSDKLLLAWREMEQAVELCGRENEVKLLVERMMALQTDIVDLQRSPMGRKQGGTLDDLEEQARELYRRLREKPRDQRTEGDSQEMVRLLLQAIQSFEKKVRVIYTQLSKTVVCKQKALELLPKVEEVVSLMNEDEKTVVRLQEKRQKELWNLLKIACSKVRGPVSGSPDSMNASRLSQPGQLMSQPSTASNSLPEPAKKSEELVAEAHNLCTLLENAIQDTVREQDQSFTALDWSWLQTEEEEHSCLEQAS
The following applies: at 1 µM.

Test [9] concerns the target T4, Inhibitor of nuclear factor kappa-B kinase subunit beta (Homo sapiens). The following applies: at 10 µM.
Test [10] addresses Insulin receptor (Homo sapiens) (UniProt P06213). To be noted: at 1 µM.

Chain of Insulin-like growth factor 1 receptor (Homo sapiens) (P08069 31-736 limits assumed): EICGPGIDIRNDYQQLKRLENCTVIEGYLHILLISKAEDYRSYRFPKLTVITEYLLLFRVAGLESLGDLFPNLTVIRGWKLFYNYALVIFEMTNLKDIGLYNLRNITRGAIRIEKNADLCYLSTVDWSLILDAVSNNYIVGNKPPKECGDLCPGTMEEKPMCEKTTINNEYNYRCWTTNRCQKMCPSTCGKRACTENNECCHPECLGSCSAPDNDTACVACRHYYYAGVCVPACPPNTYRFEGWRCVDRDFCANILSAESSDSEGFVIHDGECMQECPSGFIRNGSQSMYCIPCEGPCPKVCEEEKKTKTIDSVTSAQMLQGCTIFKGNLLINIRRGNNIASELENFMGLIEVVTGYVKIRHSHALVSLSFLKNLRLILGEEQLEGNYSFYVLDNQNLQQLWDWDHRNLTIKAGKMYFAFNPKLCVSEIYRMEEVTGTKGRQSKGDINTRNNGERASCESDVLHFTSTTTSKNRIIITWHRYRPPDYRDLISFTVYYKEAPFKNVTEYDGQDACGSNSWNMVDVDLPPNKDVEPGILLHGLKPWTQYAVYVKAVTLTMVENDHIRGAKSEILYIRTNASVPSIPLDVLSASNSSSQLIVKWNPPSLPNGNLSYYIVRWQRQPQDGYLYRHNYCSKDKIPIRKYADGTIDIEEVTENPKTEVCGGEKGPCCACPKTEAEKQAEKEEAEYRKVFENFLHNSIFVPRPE
Chain of Insulin-like growth factor 1 receptor (Homo sapiens) (P08069 741-1367 limits assumed): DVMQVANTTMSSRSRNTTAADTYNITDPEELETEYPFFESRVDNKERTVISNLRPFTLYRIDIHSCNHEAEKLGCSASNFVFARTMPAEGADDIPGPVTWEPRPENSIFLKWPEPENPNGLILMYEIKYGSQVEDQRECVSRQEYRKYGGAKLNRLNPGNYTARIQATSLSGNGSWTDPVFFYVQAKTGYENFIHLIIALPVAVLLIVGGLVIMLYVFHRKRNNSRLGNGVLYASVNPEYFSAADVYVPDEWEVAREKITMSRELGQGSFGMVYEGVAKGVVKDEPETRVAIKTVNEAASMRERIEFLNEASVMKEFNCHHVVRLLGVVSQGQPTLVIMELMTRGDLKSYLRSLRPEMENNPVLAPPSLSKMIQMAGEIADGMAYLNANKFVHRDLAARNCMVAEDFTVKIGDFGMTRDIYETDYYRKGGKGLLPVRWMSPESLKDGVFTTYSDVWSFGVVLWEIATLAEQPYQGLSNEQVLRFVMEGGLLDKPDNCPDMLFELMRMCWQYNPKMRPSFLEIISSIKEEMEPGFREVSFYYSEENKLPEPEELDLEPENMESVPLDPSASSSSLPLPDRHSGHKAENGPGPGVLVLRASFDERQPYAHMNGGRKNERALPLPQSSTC
Chain of Insulin receptor (Homo sapiens) (P06213 28-758 limits assumed): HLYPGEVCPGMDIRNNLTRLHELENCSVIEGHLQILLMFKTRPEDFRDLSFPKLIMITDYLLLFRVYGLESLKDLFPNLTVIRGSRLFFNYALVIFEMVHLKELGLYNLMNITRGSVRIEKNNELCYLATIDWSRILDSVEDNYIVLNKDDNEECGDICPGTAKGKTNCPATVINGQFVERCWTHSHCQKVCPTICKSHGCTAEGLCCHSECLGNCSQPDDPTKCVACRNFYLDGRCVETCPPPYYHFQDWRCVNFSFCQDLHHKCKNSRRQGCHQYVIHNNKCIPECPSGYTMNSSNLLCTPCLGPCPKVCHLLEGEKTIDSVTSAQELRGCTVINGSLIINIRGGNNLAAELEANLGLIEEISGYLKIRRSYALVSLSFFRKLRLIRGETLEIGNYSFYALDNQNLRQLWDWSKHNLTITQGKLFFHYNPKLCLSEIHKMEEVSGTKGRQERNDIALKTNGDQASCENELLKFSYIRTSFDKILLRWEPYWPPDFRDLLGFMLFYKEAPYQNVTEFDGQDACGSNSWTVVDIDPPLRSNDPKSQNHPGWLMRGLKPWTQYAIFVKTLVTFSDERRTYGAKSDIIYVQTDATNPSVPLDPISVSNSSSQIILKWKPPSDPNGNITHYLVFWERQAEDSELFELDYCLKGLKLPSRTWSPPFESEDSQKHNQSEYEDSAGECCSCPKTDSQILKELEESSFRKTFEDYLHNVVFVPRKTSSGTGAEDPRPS
Chain of Insulin receptor (Homo sapiens) (P06213 763-1382 limits assumed): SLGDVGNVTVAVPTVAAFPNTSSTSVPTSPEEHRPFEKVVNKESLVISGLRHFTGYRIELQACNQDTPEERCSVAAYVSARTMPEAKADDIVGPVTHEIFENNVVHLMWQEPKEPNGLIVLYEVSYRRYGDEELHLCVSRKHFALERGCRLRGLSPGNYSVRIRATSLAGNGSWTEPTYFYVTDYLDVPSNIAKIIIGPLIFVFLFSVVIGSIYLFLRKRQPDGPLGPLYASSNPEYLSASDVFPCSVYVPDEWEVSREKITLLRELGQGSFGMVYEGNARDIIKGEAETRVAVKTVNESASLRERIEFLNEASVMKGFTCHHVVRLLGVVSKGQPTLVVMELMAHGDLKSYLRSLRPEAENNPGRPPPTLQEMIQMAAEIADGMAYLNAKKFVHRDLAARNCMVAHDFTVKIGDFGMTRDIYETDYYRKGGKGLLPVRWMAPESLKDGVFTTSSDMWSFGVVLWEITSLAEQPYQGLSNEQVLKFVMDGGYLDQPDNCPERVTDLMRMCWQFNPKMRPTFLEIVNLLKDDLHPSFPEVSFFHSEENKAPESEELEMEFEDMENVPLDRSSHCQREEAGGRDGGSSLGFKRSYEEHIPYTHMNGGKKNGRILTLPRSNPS

By residual activity is commonly meant the signal under treatment as a percentage of the control signal. Take `Nc1ccc2ncnc(NCCc3ccc(Oc4ccccc4)cc3)c2c1`: the residual activity in test [1] worked out at 62%; in test [2], 117%; in test [3], 112%; in test [4], 116%; in test [5], 119%; in test [6] it was 107%. The residual activity in test [7] was found to be 101%; in test [8], 115%; in test [9], 110%; in test [10] it was 139%.
